Reference: PubChem BioAssay (EPA / NIEHS)
Inconclusive results are not listed. The source holds several records for some structures; these can differ, active in one and inactive in another. Activity calls are given as the source filed them. How the source made its calls, unless noted: active means hit-call score of the fitted dose curve at least 0.9, where 1 is the maximum; inactive means score below 0.9.

Experiments:
[1] = BSK_4H_Eotaxin3: BioMAP Diversity Plus: 4H Assay for Eotaxin 3 Biomarker Activity (AID 2283000); settings: primary human endothelial cells (HUVEC); actives raise or lower the signal
How it was run: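 ELISA quantitation of CCL26 (Eotaxin-3) protein from chemically dosed human vascular endothelial cells at 24 h; increases and decreases both scored relative to DMSO-treated baseline.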

[2] = biological target: human Peroxisome Proliferator-activated Receptor alpha (PPARa), PPARA (gene 5465) (UniProt Q07869); assay: ATG_PPARa_TRANS: Attagene TRANS-FACTORIAL HepG2 Assay for human Peroxisome Proliferator-activated Receptor alpha (PPARa) (AID 2283001; active means hit-call score of the fitted dose curve at least 0.9, where 1 is the maximum;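 on AC50: potency for gain of reporter signal over DMSO so agonist or activator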)
How it was run: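 Reporter transcripts quantified by RT-PCR plus capillary electrophoresis after 24 h treatment, fitted upward relative to DMSO. Cells: human HepG2 transiently carrying multiple GAL4-UAS reporter units driven by NR-Gal4 chimeras.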

[3] = biological target: human Peroxisome Proliferator-activated Receptor delta (PPARd), PPARD (gene 5467) (UniProt Q03181); assay: ATG_PPARd_TRANS: Attagene TRANS-FACTORIAL HepG2 Assay for human Peroxisome Proliferator-activated Receptor delta (PPARd) (AID 2283002; active means hit-call score of the fitted dose curve at least 0.9, where 1 is the maximum)
How it was run: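 Transient HepG2 transfection (multiple GAL4-UAS RTUs, chimeric receptor-Gal4); 24 h dosing; total RNA → oligo(dT) RT → PCR → 6-FAM primer extension → HpaI cut → CE. Positive direction vs DMSO.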

[4] = read-out: Intercellular Adhesion Molecule 1 (ICAM1), ICAM1 (gene 3383); assay: BSK_3C_ICAM1: BioMAP Diversity Plus: 3C Assay for Intercellular Adhesion Molecule 1 (ICAM1) Biomarker Activity (AID 2283003); settings: primary human endothelial cells (HUVEC); actives raise or lower the signal
How it was run: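 Chemicals are dosed onto primary human umbilical vein endothelium (3C system). After 24 h, ICAM-1 is measured by ELISA, and responses are fitted bidirectionally relative to DMSO.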

[5] = BSK_3C_Proliferation: Cell Proliferation Assessment in the BioMAP Diversity Plus: 3C Assay (AID 2283006); settings: primary human endothelial cells (HUVEC);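 on AC50: potency may reflect either rise or fall in cell number versus DMSO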
How it was run: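 Cells (human umbilical vein endothelial, sub-confluent) receive test chemical; after 48 h they are fixed in 10% trichloroacetic acid, stained with 0.1% SRB and read at 560 nm. Activity is referenced to DMSO, fitting increases and decreases.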

[6] = biological target: Peroxisome proliferator-activated receptor gamma (Homo sapiens) (UniProt P37231); assay: ATG_PPARg_TRANS: Attagene TRANS-FACTORIAL HepG2 Assay for human Peroxisome Proliferator-activated Receptor-gamma (PPARg) (AID 2283007; active means hit-call score of the fitted dose curve at least 0.9, where 1 is the maximum)
How it was run: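 After 24 h of chemical exposure, transfected HepG2 cells carrying PPARγ-Gal4 chimera reporter constructs are lysed for RNA. Reporter transcripts are measured by RT-PCR and capillary electrophoresis with fluorescent labelling, and gain of signal is fitted versus DMSO.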

[7] = biological target: Nuclear receptor subfamily 1 group I member 2 (Homo sapiens) (UniProt O75469); assay: ATG_PXR_TRANS: Attagene TRANS-FACTORIAL HepG2 Assay for human Pregnane X Receptor (PXR) (AID 2283008; active means hit-call score of the fitted dose curve at least 0.9, where 1 is the maximum)
How it was run: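 HepG2 transfected (FuGene 6) with GAL4-UAS reporter units + PXR-Gal4 chimera; dosed 24 h. Total RNA → oligo(dT) RT → PCR → 6-FAM primer extension → HpaI cut → CE. Gain-of-signal vs DMSO.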

[8] = biological target: human Retinoic Acid Receptor gamma (RARg), RARG (gene 5916) (UniProt P13631); assay: ATG_RARg_TRANS: Attagene TRANS-FACTORIAL HepG2 Assay for human Retinoic Acid Receptor gamma (RARg) (AID 2283009; active means hit-call score of the fitted dose curve at least 0.9, where 1 is the maximum)
How it was run: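 TRANS format measured activity of exogenous NR-GAL4 fusion (RARg) in transfected HepG2 liver cells after 24 h dosing. Induced reporter RNA was detected by RT-PCR/capillary electrophoresis fluorescence, analysed in the positive direction against DMSO.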

[9] = biological target: human RAR-related Orphan Receptor beta (RORb), RORB (gene 6096) (UniProt Q92753); assay: ATG_RORb_TRANS: Attagene TRANS-FACTORIAL HepG2 Assay for human RAR-related Orphan Receptor beta (RORb) (AID 2283010; active means hit-call score of the fitted dose curve at least 0.9, where 1 is the maximum)
How it was run: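 Transfect HepG2 with multiple GAL4-UAS reporter transcription units; dose chemicals for 24 h; isolate RNA, reverse-transcribe and PCR-amplify reporter sequences; label, digest and resolve fragments by capillary electrophoresis; fit increases relative to DMSO.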

[10] = biological target: Retinoic acid receptor RXR-alpha (Homo sapiens) (UniProt P19793); assay: ATG_RXRa_TRANS: Attagene TRANS-FACTORIAL HepG2 Assay for human Retinoid X Receptor alpha (RXRa) (AID 2283012; active means hit-call score of the fitted dose curve at least 0.9, where 1 is the maximum)
How it was run: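 Measures exogenous chimeric NR-GAL4 activity in transfected HepG2 liver cells after 24 h of dosing. Induced reporter mRNA was detected by RT-PCR with capillary electrophoresis, and gain of signal was analysed against DMSO.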

[11] = biological target: human Retinoid X Receptor beta (RXRb), RXRB (gene 6257) (UniProt P28702); assay: ATG_RXRb_TRANS: Attagene TRANS-FACTORIAL HepG2 Assay for human Retinoid X Receptor beta (RXRb) (AID 2283013; active means hit-call score of the fitted dose curve at least 0.9, where 1 is the maximum)
How it was run: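 Chimeric receptor-Gal4 activity was assessed in transiently transfected human HepG2 cells after 24 h exposure. Transcripts from GAL4-UAS reporters were quantified by fluorescent RT-PCR and capillary electrophoresis, with DMSO as negative control and baseline.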

[12] = read-out: E-selectin (Homo sapiens) (UniProt P16581); assay: BSK_3C_Eselectin: BioMAP Diversity Plus: 3C Assay for Eselectin Biomarker Activity (AID 2283015); settings: primary human endothelial cells (HUVEC); actives raise or lower the signal
How it was run: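 Endpoint derived by bidirectional fitting against DMSO vehicle; signal is ELISA-detected E-selectin from primary HUVEC at 24 h post-dosing, with parallel SRB staining (0.1% SRB, 560 nm) flagging cytotoxicity.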

[13] = read-out: Interleukin-1 alpha (IL1a), IL1A (gene 3552); assay: BSK_BE3C_IL1a: BioMAP Diversity Plus: BE3C Assay for Interleukin-1 alpha (IL1a) Biomarker Activity (AID 2283016); settings: primary human bronchial epithelial cells; actives raise or lower the signal
How it was run: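 Signal from IL-1a ELISA, taken 24 h after chemical dosing of human bronchial epithelial cells, is compared with DMSO as baseline using bidirectional curve fitting.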

[14] = read-out: Monocyte Chemoattractant Protein-1 (MCP1), CCL2 (gene 6347); assay: BSK_3C_MCP1: BioMAP Diversity Plus: 3C Assay for Monocyte Chemoattractant Protein-1 (MCP1) Biomarker Activity (AID 2283017); settings: primary human endothelial cells (HUVEC); actives raise or lower the signal
How it was run: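 Using human vascular primary endothelium, researchers measured MCP-1 by ELISA 24 h after treatment, with DMSO serving as negative control for bidirectional fitting.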

[15] = read-out: Human Leukocyte Antigen - DR isotype (HLADR), HLA-DRA (gene 3122); assay: BSK_3C_HLADR: BioMAP Diversity Plus: 3C Assay for Human Leukocyte Antigen - DR isotype (HLADR) Biomarker Activity (AID 2283019); settings: primary human endothelial cells (HUVEC); actives raise or lower the signal
How it was run: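 Compound added to primary HUVEC cultures, 24 h incubation, then HLA-DR determined by ELISA; endpoint derived by bidirectional fitting relative to DMSO negative control.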

[16] = biological target: Retinoic acid receptor alpha (Homo sapiens) (UniProt P10276); assay: ATG_RARa_TRANS: Attagene TRANS-FACTORIAL HepG2 Assay for human Retinoic Acid Receptor alpha (RARa) (AID 2283005; active means hit-call score of the fitted dose curve at least 0.9, where 1 is the maximum)
How it was run: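 Reporter transcripts, measured by RT-PCR with fluorescent labeling and capillary electrophoresis after 24 h dosing, reflect activity of an exogenous human RARa–GAL4 fusion in transiently transfected HepG2. Fitted for increase relative to DMSO.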

[17] = biological target: human Thyroid Receptor alpha (THRa1), THRA (gene 7067) (UniProt P10827); assay: ATG_THRa1_TRANS: Attagene TRANS-FACTORIAL HepG2 Assay for human Thyroid Receptor alpha (THRa1) (AID 2283014; active means hit-call score of the fitted dose curve at least 0.9, where 1 is the maximum)
How it was run: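 Measured here is mRNA from a GAL4-UAS reporter in transfected HepG2 cells carrying a Gal4-fused receptor, 24 h post-dose. DMSO served as negative control and baseline.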

[18] = read-out: Monocyte Chemoattractant Protein-1 (MCP1), CCL2 (gene 6347); assay: BSK_4H_MCP1: BioMAP Diversity Plus: 4H Assay for Monocyte Chemoattractant Protein-1 (MCP1) Biomarker Activity (AID 2283018); settings: primary human endothelial cells (HUVEC); actives raise or lower the signal
How it was run: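 Endothelial cells from umbilical vein were treated with test chemical, then after 24 h MCP-1 levels were quantified by ELISA; endpoint values came from bidirectional fitting with DMSO as baseline of activity.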

[19] = biological target: human Retinoic Acid Receptor beta (RARb), RARB (gene 5915) (UniProt P10826); assay: ATG_RARb_TRANS: Attagene TRANS-FACTORIAL HepG2 Assay for human Retinoic Acid Receptor beta (AID 2283004; active means hit-call score of the fitted dose curve at least 0.9, where 1 is the maximum)
How it was run: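 Fluorescent capillary-electrophoresis detection of GAL4-UAS reporter mRNA defines the endpoint, with induction over DMSO-treated wells scored as activity. Transiently transfected human hepatoma HepG2 cells expressing exogenous NR–Gal4 proteins are exposed to test chemicals for 24 h.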

[20] = biological target: human RAR-related Orphan Receptor gamma (RORg), RORC (gene 6097) (UniProt P51449); assay: ATG_RORg_TRANS: Attagene TRANS-FACTORIAL HepG2 Assay for human RAR-related Orphan Receptor gamma (RORg) (AID 2283011; active means hit-call score of the fitted dose curve at least 0.9, where 1 is the maximum;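 on AC50: potency for induction of reporter transcripts above DMSO so activators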)
How it was run: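 Chimeric RORg-Gal4 transactivation in transfected HepG2; 24 h exposure; RT-PCR/capillary electrophoresis readout of reporter mRNA, DMSO baseline.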

Measured: AC50

Chain of Retinoic acid receptor RXR-alpha (Homo sapiens) (P19793 whole entry, looked up, the tested form may be a part): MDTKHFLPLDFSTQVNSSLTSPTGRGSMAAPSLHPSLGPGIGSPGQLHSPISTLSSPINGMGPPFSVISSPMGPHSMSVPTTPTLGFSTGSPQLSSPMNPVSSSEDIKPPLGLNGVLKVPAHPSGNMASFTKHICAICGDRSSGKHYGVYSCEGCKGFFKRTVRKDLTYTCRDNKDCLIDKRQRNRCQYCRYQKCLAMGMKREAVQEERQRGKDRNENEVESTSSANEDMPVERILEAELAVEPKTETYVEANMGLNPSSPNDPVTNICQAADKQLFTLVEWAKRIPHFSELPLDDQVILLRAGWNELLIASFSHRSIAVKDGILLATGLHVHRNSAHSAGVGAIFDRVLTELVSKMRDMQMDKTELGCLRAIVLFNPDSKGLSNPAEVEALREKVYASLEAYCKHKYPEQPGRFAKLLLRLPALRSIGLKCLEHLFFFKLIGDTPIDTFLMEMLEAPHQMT
Chain of human RAR-related Orphan Receptor gamma (RORg), RORC (gene 6097) (P51449 whole entry, looked up, the tested form may be a part): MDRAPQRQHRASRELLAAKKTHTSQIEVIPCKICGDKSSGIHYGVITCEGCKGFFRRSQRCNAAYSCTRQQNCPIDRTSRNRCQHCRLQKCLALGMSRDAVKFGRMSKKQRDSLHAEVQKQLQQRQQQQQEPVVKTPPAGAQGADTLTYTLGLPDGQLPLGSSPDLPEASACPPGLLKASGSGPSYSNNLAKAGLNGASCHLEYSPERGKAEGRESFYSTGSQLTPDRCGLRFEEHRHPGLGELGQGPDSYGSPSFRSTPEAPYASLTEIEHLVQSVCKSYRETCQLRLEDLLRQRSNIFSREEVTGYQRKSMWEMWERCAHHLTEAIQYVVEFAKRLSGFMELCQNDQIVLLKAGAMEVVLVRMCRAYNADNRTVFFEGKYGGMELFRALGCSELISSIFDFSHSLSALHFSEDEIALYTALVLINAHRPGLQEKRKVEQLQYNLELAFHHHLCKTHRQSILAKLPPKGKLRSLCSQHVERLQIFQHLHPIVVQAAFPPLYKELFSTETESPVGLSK
Chain of human Retinoid X Receptor beta (RXRb), RXRB (gene 6257) (P28702 whole entry, looked up, the tested form may be a part): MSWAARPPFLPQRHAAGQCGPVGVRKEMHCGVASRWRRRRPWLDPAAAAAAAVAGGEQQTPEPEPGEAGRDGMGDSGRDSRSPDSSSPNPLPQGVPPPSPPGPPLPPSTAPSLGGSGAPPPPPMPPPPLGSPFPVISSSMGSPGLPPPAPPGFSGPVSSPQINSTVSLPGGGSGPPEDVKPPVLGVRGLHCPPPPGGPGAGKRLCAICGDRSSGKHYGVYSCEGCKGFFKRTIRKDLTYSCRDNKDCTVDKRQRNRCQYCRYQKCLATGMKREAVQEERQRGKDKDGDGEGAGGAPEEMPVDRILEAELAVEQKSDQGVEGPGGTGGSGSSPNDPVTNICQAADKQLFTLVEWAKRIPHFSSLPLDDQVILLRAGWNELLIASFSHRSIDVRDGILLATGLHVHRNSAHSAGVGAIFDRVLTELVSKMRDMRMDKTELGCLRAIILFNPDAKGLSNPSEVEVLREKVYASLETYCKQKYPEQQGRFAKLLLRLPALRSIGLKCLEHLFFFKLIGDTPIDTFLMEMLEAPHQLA
Chain of Peroxisome proliferator-activated receptor gamma (Homo sapiens) (P37231 whole entry, looked up, the tested form may be a part): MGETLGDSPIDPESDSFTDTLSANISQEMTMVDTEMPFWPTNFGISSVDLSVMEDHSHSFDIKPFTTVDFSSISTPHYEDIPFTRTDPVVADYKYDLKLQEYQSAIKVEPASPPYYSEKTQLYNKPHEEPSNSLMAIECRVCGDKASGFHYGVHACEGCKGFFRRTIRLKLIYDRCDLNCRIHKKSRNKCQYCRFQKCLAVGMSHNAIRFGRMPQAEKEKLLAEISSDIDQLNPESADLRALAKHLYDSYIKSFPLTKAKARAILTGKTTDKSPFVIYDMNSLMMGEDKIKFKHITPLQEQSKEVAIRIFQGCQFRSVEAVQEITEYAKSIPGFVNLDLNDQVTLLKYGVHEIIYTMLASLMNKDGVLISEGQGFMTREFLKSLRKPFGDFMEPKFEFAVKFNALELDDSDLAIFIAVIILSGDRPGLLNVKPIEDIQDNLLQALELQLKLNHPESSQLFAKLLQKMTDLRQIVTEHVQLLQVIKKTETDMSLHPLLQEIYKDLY
Chain of human Thyroid Receptor alpha (THRa1), THRA (gene 7067) (P10827 whole entry, looked up, the tested form may be a part): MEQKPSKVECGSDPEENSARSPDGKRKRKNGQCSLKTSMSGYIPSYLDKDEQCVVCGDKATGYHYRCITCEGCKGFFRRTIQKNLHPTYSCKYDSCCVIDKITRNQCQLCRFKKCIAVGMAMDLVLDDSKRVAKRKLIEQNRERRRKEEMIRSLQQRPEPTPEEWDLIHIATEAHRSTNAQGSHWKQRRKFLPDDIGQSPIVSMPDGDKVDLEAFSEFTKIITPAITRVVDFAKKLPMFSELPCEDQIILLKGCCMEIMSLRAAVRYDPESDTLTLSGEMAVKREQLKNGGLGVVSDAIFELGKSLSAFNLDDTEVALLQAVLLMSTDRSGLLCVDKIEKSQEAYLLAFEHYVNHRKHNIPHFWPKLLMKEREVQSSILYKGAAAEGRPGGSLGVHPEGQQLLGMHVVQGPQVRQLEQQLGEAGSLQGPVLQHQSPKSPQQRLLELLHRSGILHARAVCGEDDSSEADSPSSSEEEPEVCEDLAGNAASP
Chain of Retinoic acid receptor alpha (Homo sapiens) (P10276 whole entry, looked up, the tested form may be a part): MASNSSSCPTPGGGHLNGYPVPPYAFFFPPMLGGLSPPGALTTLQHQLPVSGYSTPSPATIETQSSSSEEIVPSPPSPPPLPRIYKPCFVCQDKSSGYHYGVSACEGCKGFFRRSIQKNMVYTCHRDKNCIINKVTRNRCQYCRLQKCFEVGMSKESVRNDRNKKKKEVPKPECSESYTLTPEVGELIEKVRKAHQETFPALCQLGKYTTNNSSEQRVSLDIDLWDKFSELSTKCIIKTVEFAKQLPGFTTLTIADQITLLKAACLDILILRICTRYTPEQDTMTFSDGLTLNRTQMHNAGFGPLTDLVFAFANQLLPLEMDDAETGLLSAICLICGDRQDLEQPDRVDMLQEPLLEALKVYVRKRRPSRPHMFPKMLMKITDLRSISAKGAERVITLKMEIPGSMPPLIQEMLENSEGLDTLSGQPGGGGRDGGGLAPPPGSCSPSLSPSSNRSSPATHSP
Chain of Nuclear receptor subfamily 1 group I member 2 (Homo sapiens) (O75469 whole entry, looked up, the tested form may be a part): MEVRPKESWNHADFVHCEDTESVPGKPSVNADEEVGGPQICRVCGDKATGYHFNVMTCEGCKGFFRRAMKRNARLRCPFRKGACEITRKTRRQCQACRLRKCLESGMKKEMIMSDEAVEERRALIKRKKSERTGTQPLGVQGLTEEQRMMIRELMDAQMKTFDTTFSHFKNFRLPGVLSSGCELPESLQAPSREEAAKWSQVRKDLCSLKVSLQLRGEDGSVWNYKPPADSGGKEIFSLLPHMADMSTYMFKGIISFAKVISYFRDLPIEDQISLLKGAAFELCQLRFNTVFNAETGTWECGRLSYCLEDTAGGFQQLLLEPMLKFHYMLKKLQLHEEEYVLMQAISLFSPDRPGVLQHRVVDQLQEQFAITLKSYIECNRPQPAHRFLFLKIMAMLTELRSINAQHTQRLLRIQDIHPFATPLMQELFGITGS
Chain of human Retinoic Acid Receptor beta (RARb), RARB (gene 5915) (P10826 whole entry, looked up, the tested form may be a part): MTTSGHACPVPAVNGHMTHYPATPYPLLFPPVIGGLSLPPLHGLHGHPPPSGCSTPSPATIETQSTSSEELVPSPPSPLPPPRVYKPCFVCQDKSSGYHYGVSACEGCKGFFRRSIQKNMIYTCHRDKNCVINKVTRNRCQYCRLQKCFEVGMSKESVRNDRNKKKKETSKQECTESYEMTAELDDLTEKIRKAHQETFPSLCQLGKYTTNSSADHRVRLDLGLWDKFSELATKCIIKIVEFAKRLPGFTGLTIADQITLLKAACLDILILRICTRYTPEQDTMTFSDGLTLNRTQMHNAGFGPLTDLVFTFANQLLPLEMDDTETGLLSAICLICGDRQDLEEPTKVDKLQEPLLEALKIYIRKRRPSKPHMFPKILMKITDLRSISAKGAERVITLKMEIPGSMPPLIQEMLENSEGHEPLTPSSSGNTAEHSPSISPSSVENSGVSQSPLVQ
Chain of human RAR-related Orphan Receptor beta (RORb), RORB (gene 6096) (Q92753 whole entry, looked up, the tested form may be a part): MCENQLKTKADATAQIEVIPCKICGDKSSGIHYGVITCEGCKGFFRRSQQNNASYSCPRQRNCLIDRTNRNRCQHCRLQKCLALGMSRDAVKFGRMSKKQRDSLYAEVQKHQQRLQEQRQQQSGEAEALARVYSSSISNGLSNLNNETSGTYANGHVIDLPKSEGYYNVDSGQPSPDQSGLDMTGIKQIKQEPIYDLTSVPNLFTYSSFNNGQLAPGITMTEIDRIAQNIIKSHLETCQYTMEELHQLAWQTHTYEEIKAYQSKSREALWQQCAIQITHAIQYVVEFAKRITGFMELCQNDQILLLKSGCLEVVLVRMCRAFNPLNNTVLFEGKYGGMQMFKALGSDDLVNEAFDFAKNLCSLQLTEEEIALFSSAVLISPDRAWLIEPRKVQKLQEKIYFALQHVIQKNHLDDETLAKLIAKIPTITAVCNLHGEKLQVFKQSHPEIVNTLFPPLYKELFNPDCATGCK
Chain of human Peroxisome Proliferator-activated Receptor alpha (PPARa), PPARA (gene 5465) (Q07869 whole entry, looked up, the tested form may be a part): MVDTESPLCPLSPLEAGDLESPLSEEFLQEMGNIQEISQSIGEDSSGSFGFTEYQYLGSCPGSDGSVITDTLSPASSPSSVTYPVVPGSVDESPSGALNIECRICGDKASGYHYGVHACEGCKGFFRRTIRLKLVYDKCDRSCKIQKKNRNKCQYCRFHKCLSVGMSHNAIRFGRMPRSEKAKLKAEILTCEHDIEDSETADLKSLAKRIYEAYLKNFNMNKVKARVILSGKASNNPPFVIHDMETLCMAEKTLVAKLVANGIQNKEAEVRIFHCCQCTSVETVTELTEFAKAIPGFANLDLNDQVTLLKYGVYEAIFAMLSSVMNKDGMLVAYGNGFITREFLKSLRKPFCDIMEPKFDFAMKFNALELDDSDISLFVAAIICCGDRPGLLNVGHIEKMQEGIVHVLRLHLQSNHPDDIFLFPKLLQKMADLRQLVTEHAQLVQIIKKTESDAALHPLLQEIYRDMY

O=C1CCCCCCCCCCC1
active: [7] 27.4 µM | [11] 44.4 µM
not listed: [16] | [17] | [18] | [19] | [20]
inactive: all other assays above

CC(Cl)COP(=O)(OCC(C)Cl)OCC(C)Cl (centres undefined)
active: [7] 1.37 µM
not listed: [9] | [14] | [19] | [20]
inactive: all other assays above

CCCCCCCCCCCC(C)=O
active: [1] 30.1 µM | [4] 32.5 µM | [5] 20 µM | [6] 51 µM | [11] 25.9 µM | [12] 33.7 µM | [13] 20 µM | [15] 32.5 µM
not listed: [3] | [14] | [17] | [18]
inactive: all other assays above

CCCCCCC=O
active: [6] 100 µM
not listed: [11] | [14] | [16] | [17] | [18] | [20]
inactive: all other assays above

C=CC(=O)NC(C)(C)C
inactive: [1] | [2] | [4] | [5] | [7] | [11] | [12] | [13] | [18] | [15]

CCCCCCCO
active: [11] 114 µM
not listed: [3] | [9] | [16] | [17] | [19] | [20]
inactive: all other assays above

CC(C)[N+](C)(CCOC(=O)C1c2ccccc2Oc2ccccc21)C(C)C
active: [6] 58.2 µM
not listed: [8] | [10] | [11] | [14] | [16] | [19]
inactive: all other assays above

CCCCCCCCCCCC(=O)N(C)CC(=O)O
inactive: [1] | [4] | [16] | [5] | [7] | [20] | [12] | [13] | [15]
active: [2] 7.45 µM | [3] 35.2 µM | [5] 15.2 µM | [6] 13.1 µM

CC/C=C\CCOC(=O)c1ccccc1O
active: [1] 20 µM | [4] 31.3 µM | [5] 22.8 µM | [6] 39.5 µM | [12] 32.9 µM | [18] 10.9 µM | [15] 33.1 µM
inactive: [2] | [3] | [7] | [8] | [9] | [11] | [13]

CC1(C)CC(O)CC(C)(C)N1[O]
active: [12] 0.0621 µM
not listed: [7] | [8] | [9] | [11] | [14] | [16] | [17] | [19]
inactive: all other assays above

Nc1nc(N)nc(-c2ccccc2)n1
not listed: [3] | [8] | [14] | [16] | [18] | [19]
inactive: all other assays above

CCOC(=O)C1=NN(c2ccc(Cl)cc2Cl)C(C)(C(=O)OCC)C1 (centres undefined)
active: [6] 87.1 µM | [18] 20 µM
not listed: [7] | [9] | [11] | [14] | [16] | [17]
inactive: all other assays above

Cc1ccc([N+](=O)[O-])cc1N
active: [20] 25.7 µM
not listed: [3] | [8] | [10] | [16] | [17] | [18] | [19]
inactive: all other assays above

CCNc1nc(NC(C)(C)C)nc(OC)n1
active: [7] 3.89 µM
not listed: [2] | [9] | [14] | [20]
inactive: all other assays above

O=C(Oc1ccccc1)c1ccccc1C(=O)Oc1ccccc1
active: [6] 47.6 µM | [15] 20 µM
inactive: [1] | [2] | [3] | [4] | [5] | [7] | [12] | [13] | [14]

Oc1c(Cl)cc(Cl)c(Cl)c1Cl
active: [1] 32.5 µM | [4] 28.3 µM | [5] 20 µM | [6] 27 µM | [12] 27.7 µM | [13] 29.2 µM | [14] 30.7 µM | [15] 25 µM
inactive: [3] | [16] | [7] | [8] | [10] | [17]

C=CCCCCCCCCC=O
active: [6] 61.7 µM | [11] 105 µM
not listed: [3] | [8] | [16] | [17] | [18] | [19]
inactive: all other assays above
